Bioassay records deposited in PubChem by National Center for Advancing Translational Sciences (NCATS).
Sfp PPTase inh = inhibitors of Bacillus subtilis Sfp phosphopantetheinyl transferase | AID 1490 | Biochemical Sfp PPTase activity, qHTS | 3.5% of 310,000 active | Q9F4F7 | Potency, µM, without a hit: largest response in the series, negative = inhibition, usual class: inhibitors;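 note: the enzyme is Sfp with the accession as filed and its product quenches rhodamine fluorescence; potency is the fitted concentration of half-maximal effect; 0% = enzyme reaction without inhibitor and -100% = no enzyme wells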
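Reaction rates are the 30-min fluorescence difference (ex 525, em 598 nm) in wells containing 15 nM Sfp, 5 uM rhodamine-CoA and 12.5 uM BHQ-2-YbbR at pH 7.6 with 10 mM MgCl2.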
G9a inh = G9a (human) methyltransferase inhibition; AID 504332; 8.8% of 350,000 active; Potency, µM (titrated, usually from 102 µM), for the others: at the top dose activity, negative = inhibition, hits mostly inhibitors; G9a H3K9 monomethylation, AlphaScreen, 2 h; note: potency is the fitted concentration of half-maximal effect; nearly all actives have a fitted effect of over 75% in size
Target sequence (Q96KQ7 913-1193 limits assumed): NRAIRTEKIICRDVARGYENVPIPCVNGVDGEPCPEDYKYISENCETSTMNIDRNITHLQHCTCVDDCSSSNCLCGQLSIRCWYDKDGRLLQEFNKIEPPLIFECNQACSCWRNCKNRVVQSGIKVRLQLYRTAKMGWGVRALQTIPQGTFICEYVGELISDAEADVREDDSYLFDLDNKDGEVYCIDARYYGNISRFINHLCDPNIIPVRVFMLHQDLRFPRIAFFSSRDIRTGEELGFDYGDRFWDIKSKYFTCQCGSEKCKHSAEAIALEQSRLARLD
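Enzyme 20 nM + cpd, 15 min RT; add b-H3K9 pep 500 nM / SAM 20 uM; 2 h RT; anti-H3K9me1 Ab 0.5 ug/mL + SA donor / anti-rabbit acceptor beads 20 ug/mL each, 10 min; AlphaScreen read.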
Tau ThT inhib = tau fibrillization inhibition (ThT binding); P10636; AID 1460; Potency, µM (titrated, usually from 57.4 µM), for the others: top-dose activity, negative = inhibition, usual class: inhibitors; 2.1% of 270,000 active; recombinant tau K18 P301L, heparin-induced fibrillization, ThT fluorescence; note: potency is the fitted concentration of half-maximal effect; nearly all actives have a fitted effect of over 55% in size
Target sequence (P10636 561-689 P618L limits assumed): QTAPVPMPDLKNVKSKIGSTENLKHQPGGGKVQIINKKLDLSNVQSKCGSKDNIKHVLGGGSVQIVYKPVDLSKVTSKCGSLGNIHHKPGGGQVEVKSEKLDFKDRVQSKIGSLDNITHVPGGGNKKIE
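Tau K18 P301L fragment (15 uM unlabeled plus 0.24 uM Alexa 594-labeled) in 100 mM sodium acetate pH 7 with compound, fibrillization induced by 20 uM heparin for 6 hr at 37 C. Thioflavin T (30 uM) added, fluorescence read after 1 hr (ex 450, em 510 nm).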
Tau fluor cs = counter-screen for tau fibril formation inhibitors. tau K18 P301L Alexa594 fluorescence, heparin fibrillization. Potency, µM (doses to about 57.7 µM), without a hit: top-dose activity change, negative = decrease. 0.93% of 280,000 active. AID 1463; note: potency is the fitted concentration of half-maximal effect; nearly all actives have a fitted effect of over 55% in size
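Human tau K18 P301L (15 uM unlabeled, 0.24 uM Alexa 594-labeled) in 100 mM sodium acetate pH 7 with 20 uM heparin, 6 hr at 37 C. ThT 30 uM added, 1 hr ambient; Alexa 594 FP and total fluorescence read at 555/632 nm.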
Coupling enz = counter-screen for Giardia aldolase inhibitors: coupling enzyme system | activity change, negative = inhibition, % at 58.2 µM, hits read low | AID 2472 | 0.67% of 290,000 active | coupling enzyme system counterscreen, AmpLite Red fluorescence; in the data active = activity change below about -30%
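Compounds tested against the coupling enzymes alone at 57.5 uM final; readout was AmpLite Red fluorescence (525/598 nm) after 20 min at RT.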
Tau fibril FP = inhibitors of human tau fibril formation; K18 P301L tau heparin fibrillization, Alexa594 FP, 6 h; AID 1468; P10636; Potency, µM (doses to about 57.7 µM), without a hit: top-dose activity, negative = inhibition, usual class: inhibitors; 0.39% of 280,000 active; note: potency is the fitted concentration of half-maximal effect; nearly all actives have a fitted effect of over 55% in size
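FP of Alexa 594-tau after heparin (20 uM) induction. Substrate: human K18 P301L, 15 uM unlabeled, 0.24 uM labeled. Buffer 100 mM sodium acetate pH 7. 6 hr, 37 C.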
The depositor's hits bear a star; u = inconclusive; x = not tested or not shown; [ ] = dose if it differs, or a comment. Sampled rows, rich in hits. Any-hit rate of the full collection: about 11%. Unless noted, calls come from the whole dose curve; as a rule, active = well fitted curve in the direction sought with a large enough effect; inconclusive = small, poorly fitted or top-dose-only effect, or another doubt; inactive = no such curve, though single readings can be large; an effect the other way counts as inactive or inconclusive. Unless noted, % is set by controls: 0 for no effect and ±100 for the full control effect.

SMILES | Sfp PPTase inh | G9a inh | Tau ThT inhib | Tau fluor cs | Coupling enz | Tau fibril FP
COc1ccc(-c2csc(N(CCCN(C)C)C(=O)c3ccc(Br)cc3)n2)cc1 | 35.5µM* | 9.0%[0.501 µM] | x | x | -1.1 | x
Cc1ccc(S(=O)(=O)NC(=O)CSc2nc3ccccc3s2)cc1 | 2.6% | 50.1µM* | u | -8.6% | 20.2 | 3.6%
Cc1ccc(NC(=O)CSCC(=O)N(CCC(C)C)c2c(N)n(Cc3ccccc3)c(=O)[nH]c2=O)cc1 | x | 56.2µM* | x | x | x | x
c1ccc(CN2CCC3(CC2)Nc2ccccc2S3)cc1 | 79.4µM* | -40.2%[59 µM] | -14.0% | -22.1% | -1.7 | -2.3%
COc1ccc(C(C(=O)Nc2ccc(C(C)C)cc2)N(Cc2ccco2)C(=O)CC2NC(=O)NC2=O)cc1 (centres undefined) | -17.4% | 8.91µM* | -13.0% | -8.6% | -4.6 | -9.8%
COc1cccc(Cn2c(=O)c(-c3cc(F)cc(F)c3)nc3cnc(N(C)C)nc32)c1 | 29.2% | 0.6%[0.501 µM] | x | x | -1.1 | x
Oc1ccccc1-c1nc(NCC2CCCO2)c2ccccc2n1 (centres undefined) | 7.6% | 28.0%[59 µM] | u | u | -1.4 | u
COCCN(C(=O)c1ccc(C#N)cc1)c1c(N)n(Cc2ccccc2)c(=O)[nH]c1=O | x | -5.4%[12.7 µM] | x | x | x | x
Cc1cccc(NC(=S)NNC(=O)c2ccccc2OC(F)F)c1 | -4.9% | u | u | -17.0% | 1.0 | -0.7%
COc1ccc2c(c1)C=C([C@@H]1C[C@H]3CN(c4ccccc4)C(=O)[C@]34CCCN14)CO2 | -4.3% | 56.2µM* | u | -6.4% | 1.4 | 5.9%
Cc1ccc(-c2nnn(CC(=O)N(CC(=O)NCc3ccccc3)c3cccc(C)c3C)n2)o1 | 25.1µM* | 3.55µM* | -32.2% | -18.9% | 0.4 | -6.8%
N#CCNC1CC(=O)N(c2ccc(F)cc2)C1=O (centres undefined) | u | 7.94µM* | x | x | -0.9 | x
COC(=O)c1[nH]c2cc(OC)ccc2c1NC(=O)CCN1CCCC(C)(C)C1 | 13.0% | 56.2µM* | -7.5% | -3.6% | -2.8 | -0.9%
COc1ccc(NC(=O)CN2C(=O)CSc3ccc(S(=O)(=O)N(C)C)cc32)cc1Cl | x | -33.7%[59 µM] | 5.9% | -22.3% | x | -0.2%
CCOc1ccccc1CNC(=O)CCCN1C(=O)CCn2nc(-c3cccn3C)cc21 | x | -42.1%[59 µM] | -7.0% | -9.4% | x | 0.5%
O=C(CN1CCCCCC1)NC(c1ccccc1)c1ccccc1 | -29.8% | 7.94µM* | x | x | -2.0 | x
CCSc1ncnc2c1sc1nc(-c3ccco3)c3c(c12)CC(C)(C)OC3 | -33.1% | x | -7.8% | 0.9% | -0.4 | -6.2%
COc1ccc(-n2c(=O)c3c4c(sc3n3c(SC(C)C)nnc23)COC(C(C)C)C4)cc1 (centres undefined) | x | -52.4%[59 µM] | -4.6% | -7.2% | x | -10.3%
CC(C)=CCC/C(C)=C/CC/C(C)=C/CSCC(=O)O | -7.7% | 33.3%[59 µM] | u | 4.2% | -1.6 | 10.7%
NC(=O)c1ccc[n+]([C@@H]2OC(COP(=O)([O-])OP(=O)(O)OCC3OC(n4cnc5c(N)ncnc54)C(OP(=O)(O)O)C3O)C(O)C2O)c1 (some centres undefined) | -63.6% | u | u | -14.3% | -1.4 | -12.6%
Oc1ccc(N2CCN(Cc3c(-c4ccccc4)nc4ccccn34)CC2)cc1 | 25.1µM* | 10µM* | x | x | 1.5 | x
COc1ccccc1CN1CCCC2(CCN(C(=O)c3c(C)noc3C)CC2)C1 | -3.6% | 8.7%[12.7 µM] | x | x | -0.3 | x
